# Activity calls are given as the source filed them.
# Experiments:
# [1] = optical density shifts of acrAB sulA E. coli – strain DRC41, OD650, 48 h, E. coli filamentation inducer project, primary screen (AID 1152); conditions: higher = more signal, called active from +8 up or from −8 down;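 further: E. coli MC1000 strain DRC41 lacking acrAB efflux pump and sulA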
# [2] = probe aLefty1 binding on compound microarray – biochemical, small-molecule microarray, 635/667 nm fluorescence, primary screen (AID 1153); conditions: higher = more signal;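 further: score merges spot fluorescence with signal-to-noise ratio from the scanned slide images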
# [3] = plasmodial surface anion channel blockers, osmotic lysis – cell-based, P. falciparum Indochina, OD700, 1 h, primary screen (AID 1154); conditions: P. falciparum Indochina infected RBC osmotic lysis, higher = more signal, called active from +8 up or from −8 down
# [4] = plasmodial surface anion channel blockers, osmotic lysis – cell-based, P. falciparum Indochina, OD700, 2 h, primary screen (AID 1155);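 further: lysis reports solute entry through the parasite surface anion channel PSAC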; conditions: P. falciparum Indochina infected erythrocytes, higher = more signal, called active from +8 up or from −8 down
# [5] = changes in parasitized red cell lysis, either direction – P. falciparum Indochina, OD700, 3 h, PSAC antagonist project, primary screen (AID 1156); conditions: P. falciparum-infected erythrocytes, osmotic lysis, higher = more signal, called active from +8 up or from −8 down
# [6] = plasmodial surface anion channel blockers, osmotic lysis – cell-based, P. falciparum Indochina, OD700, 18 h, primary screen (AID 1157); conditions: P. falciparum Indochina infected erythrocytes, osmotic lysis OD700, 18 h; higher = more signal, called active from +8 up or from −8 down
# [7] = S6 kinase pathway phospho-S6 level changes – cell-based, A549, cytoblot, luminescence, serum-stimulated, primary screen (AID 1158); conditions: 5 h, higher = more signal;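 further: serum-stimulated A549 lung adenocarcinoma cells; signal is phosphorylated S6 detected by cytoblot immunostaining with HRP secondary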
# [8] = molecular target: NADPH oxidase 2 (Homo sapiens) (UniProt P04839); assay: compounds shifting NOX2 Amplex Red fluorescence – cell-based, HEK293-NOX2, PMA-stimulated, NOX inhibitor project, primary screen (AID 1159); conditions: 45 min, higher = more signal, called active from +8 up or from −8 down; further: test concentration not given here
# Sequence of NADPH oxidase 2 (Homo sapiens) (P04839 whole entry, looked up): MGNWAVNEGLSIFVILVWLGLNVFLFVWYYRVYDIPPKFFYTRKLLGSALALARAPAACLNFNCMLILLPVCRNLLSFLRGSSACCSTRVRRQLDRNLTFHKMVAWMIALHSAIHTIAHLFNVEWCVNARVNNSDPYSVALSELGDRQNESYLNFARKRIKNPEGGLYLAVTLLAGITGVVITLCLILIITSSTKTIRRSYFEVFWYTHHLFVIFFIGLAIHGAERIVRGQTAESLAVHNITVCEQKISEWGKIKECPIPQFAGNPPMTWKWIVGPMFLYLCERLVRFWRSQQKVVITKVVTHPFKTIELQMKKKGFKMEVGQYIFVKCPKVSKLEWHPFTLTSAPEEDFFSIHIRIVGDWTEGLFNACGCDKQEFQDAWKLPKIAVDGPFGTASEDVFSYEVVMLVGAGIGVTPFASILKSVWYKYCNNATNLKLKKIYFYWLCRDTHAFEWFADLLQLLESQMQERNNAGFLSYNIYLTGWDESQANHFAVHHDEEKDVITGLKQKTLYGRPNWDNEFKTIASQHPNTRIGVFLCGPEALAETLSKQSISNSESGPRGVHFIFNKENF
# [9] = molecular target: NADPH oxidase 4 (Homo sapiens) (UniProt Q9NPH5); assay: compounds shifting NOX4 Amplex Red fluorescence – cell-based, HEK293-NOX4, tetracycline-induced, NOX inhibitor project, primary screen (AID 1160); conditions: HEK293-NOX4, Amplex Red H2O2 fluorescence, 45 min; higher = more signal, called active from +8 up or from −8 down
# Sequence of NADPH oxidase 4 (Homo sapiens) (Q9NPH5 whole entry, looked up): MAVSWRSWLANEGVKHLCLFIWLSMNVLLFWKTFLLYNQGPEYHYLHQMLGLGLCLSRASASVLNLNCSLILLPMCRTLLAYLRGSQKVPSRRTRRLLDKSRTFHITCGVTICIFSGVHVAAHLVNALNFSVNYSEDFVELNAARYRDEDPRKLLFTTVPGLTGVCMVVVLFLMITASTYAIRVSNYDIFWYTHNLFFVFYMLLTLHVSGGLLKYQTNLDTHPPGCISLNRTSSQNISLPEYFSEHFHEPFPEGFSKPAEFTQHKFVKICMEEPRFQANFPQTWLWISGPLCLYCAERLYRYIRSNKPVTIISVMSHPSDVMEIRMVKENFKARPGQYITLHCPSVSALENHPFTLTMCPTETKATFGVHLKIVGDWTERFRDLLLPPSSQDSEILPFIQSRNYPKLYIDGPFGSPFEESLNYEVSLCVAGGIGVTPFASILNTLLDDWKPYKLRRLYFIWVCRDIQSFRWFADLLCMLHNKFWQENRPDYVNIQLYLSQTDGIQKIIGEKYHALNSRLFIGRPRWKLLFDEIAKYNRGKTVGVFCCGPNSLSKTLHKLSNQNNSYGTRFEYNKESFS
# [10] = molecular target: NADPH oxidase 5 (Homo sapiens) (UniProt Q96PH1); assay: compounds shifting NOX5 Amplex Red fluorescence – cell-based, HEK293-NOX5, NOX inhibitor project, primary screen (AID 1161); conditions: HEK293-NOX5, ionomycin, 45 min, higher = more signal
# Sequence of NADPH oxidase 5 (Homo sapiens) (Q96PH1 whole entry, looked up): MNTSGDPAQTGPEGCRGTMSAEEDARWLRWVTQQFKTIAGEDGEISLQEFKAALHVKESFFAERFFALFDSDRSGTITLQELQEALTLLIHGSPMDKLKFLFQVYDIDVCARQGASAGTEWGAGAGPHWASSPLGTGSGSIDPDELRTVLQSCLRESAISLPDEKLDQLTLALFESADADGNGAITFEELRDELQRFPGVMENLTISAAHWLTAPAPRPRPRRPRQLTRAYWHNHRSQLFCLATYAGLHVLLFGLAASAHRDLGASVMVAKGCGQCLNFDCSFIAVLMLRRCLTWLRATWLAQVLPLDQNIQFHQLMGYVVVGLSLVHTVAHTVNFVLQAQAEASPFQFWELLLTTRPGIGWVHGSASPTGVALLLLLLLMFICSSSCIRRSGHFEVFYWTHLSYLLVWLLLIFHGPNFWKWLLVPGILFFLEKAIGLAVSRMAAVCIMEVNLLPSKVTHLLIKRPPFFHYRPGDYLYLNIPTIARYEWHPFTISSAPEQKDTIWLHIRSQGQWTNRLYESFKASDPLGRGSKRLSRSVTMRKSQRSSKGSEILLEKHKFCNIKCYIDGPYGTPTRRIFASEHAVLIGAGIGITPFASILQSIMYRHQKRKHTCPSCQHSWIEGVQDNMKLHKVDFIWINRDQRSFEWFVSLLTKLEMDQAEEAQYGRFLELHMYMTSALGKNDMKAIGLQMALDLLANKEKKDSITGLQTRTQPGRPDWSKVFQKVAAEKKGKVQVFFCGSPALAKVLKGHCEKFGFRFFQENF
# [11] = compound effects on lung adenocarcinoma cell viability – A549, calcein-AM fluorescence, 48 h, basal, profiling panel (AID 1162); conditions: higher = more signal; further: test concentration not given here
# [12] = compound effects on differentiated 3T3-L1 adipocyte viability – cell-based, 3T3-L1 adipocytes, calcein-AM fluorescence, 48 h, basal, profiling panel (AID 1163); conditions: 3T3-L1 adipocytes viability, higher = more signal; further: test concentration not given here
# [13] = compound effects on hepatocellular carcinoma cell viability – HepG2, calcein-AM fluorescence, 48 h, basal, profiling panel (AID 1164); conditions: higher = more signal; further: test concentration not given here
# [14] = compound effects on multiple myeloma cell viability – MM1S, calcein-AM fluorescence, 48 h, basal, profiling panel (AID 1165); conditions: higher = more signal; further: test concentration not given here
# [15] = calcein-AM signal in unstimulated myeloma cells – cell-based, calcein-AM fluorescence, 48 h, PK04 Diversity Set, profiling panel (AID 1166); conditions: RPMI8226 myeloma viability, higher = more signal;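 further: cells grown under basal conditions without added stimulus; test concentration not given here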
# [16] = JC-1 mitochondrial signal, unstimulated HepG2 cells – cell-based, JC-1 fluorescence, 24 h, 100 nL compound, profiling panel (AID 1167); conditions: HepG2 mitochondrial potential, higher = more signal; further: test concentration not given here
# [17] = JC-1 mitochondrial signal, unstimulated adipocytes – cell-based, JC-1 fluorescence, 3T3-L1 adipocytes, 24 h, 100 nL compound, profiling panel (AID 1168); conditions: JC-1 mitochondrial fluorescence, higher = more signal, called active from +8 up or from −8 down; further: test concentration not given here
# [18] = JC-1 mitochondrial signal, unstimulated myeloma cells – cell-based, JC-1 fluorescence, RPMI8226, 24 h, 100 nL compound, profiling panel (AID 1169); conditions: JC-1 mitochondrial potential fluorescence, higher = more signal; further: test concentration not given here
# [19] = JC-1 mitochondrial signal, unstimulated MM1S myeloma – cell-based, JC-1 fluorescence, 24 h, 100 nL compound, profiling panel (AID 1170); conditions: MM1S mitochondrial potential, higher = more signal; further: test concentration not given here
# [20] = resazurin metabolic signal in A549 cells – cell-based, resazurin fluorescence, 24 h, PK04 Diversity Set, profiling panel (AID 1171); conditions: A549 viability, higher = more signal, called active from +8 up or from −8 down; further: test concentration not given here
SMILES,z-score [1],composite z-score [2],z-score [3],z-score [4],z-score [5],z-score [6],z-score [7],z-score [8],z-score [9],z-score [10],z-score [11],z-score [12],z-score [13],z-score [14],z-score [15],z-score [16],z-score [17],z-score [18],z-score [19],z-score [20]
O=C(NN=C1C[C@@H](O)[C@@H](O)[C@@H]2[C@@H]3C(=O)N(C[C@@H]4CCCO4)C(=O)[C@@H]3CC[C@@H]12)OCc1ccccc1,0.828 (inactive),-0.24,0.423 (inactive),-1.35 (inactive),0.449 (inactive),-1.97 (inactive),2.18,-0.532 (inactive),0.554 (inactive),0.8,0.468,0.211,-0.293,-0.745,0.215,0.795,0.131 (inactive),0.103,-0.989,-0.451 (inactive)
CC(C)CON=C1C[C@@H](O)[C@@H](O)[C@@H]2[C@@H]3C(=O)N(C4CCCCC4)C(=O)[C@@H]3CC[C@@H]12,-1.24 (inactive),-0.0662,-0.133 (inactive),-0.346 (inactive),-0.383 (inactive),-0.0384 (inactive),-0.354,1 (inactive),-1.59 (inactive),-0.143,-0.162,0.617,-0.323,-0.34,-0.271,-1.21,-0.49 (inactive),-0.0174,0.268,-0.048 (inactive)
O=c1n(Cc2cc3c(cc2Cl)OCO3)c(=O)n2n1CC[C@@H]1C(=NOCc3ccccc3)[C@H]3O[C@H]3[C@@H](O)[C@@H]12,0.112 (inactive),-0.055,0.99 (inactive),-1.13 (inactive),0.434 (inactive),-2.49 (inactive),1.63,-0.641 (inactive),0.153 (inactive),0.615,0.7,-0.362,0.941,-0.64,0.341,1.1,0.218 (inactive),0.185,0.178,-1.11 (inactive)
CCOC(=O)[C@H](CC(C)C)NC(=O)CCC1CC(OC(=O)NCc2cccc3ccccc23)CC2(CCCC(COC(=O)NCCC(C)C)O2)O1 (stereo not given in full),-0.64 (inactive),0.185,22.7 (active),6.81 (inactive),-0.861 (inactive),0.78 (inactive),2.49,0.902 (inactive),0.777 (inactive),0.389,2.25,0.944,0.312,-3.2,-1.05,0.162,0.199 (inactive),-0.17,-1.27,0.169 (inactive)
CC(C)(C)N1C(=O)[C@H]2[C@H]3[C@H](O)C=CC(=O)[C@@H]3CC[C@H]2C1=O,-0.0926 (inactive),-0.286,-0.007 (inactive),-0.566 (inactive),-0.562 (inactive),-0.43 (inactive),0.0787,0.497 (inactive),-1.67 (inactive),-0.47,-0.269,0.815,0.282,0.326,0.311,0.102,-0.211 (inactive),-0.0172,1.19,0.0796 (inactive)
COC(=O)[C@H](C)NC(=O)CCC1CC(OC(=O)NCc2ccc3c(c2)OCO3)CC2(CCCC(COC(=O)NCCc3ccccc3OC)O2)O1 (stereo not given in full),-0.0563 (inactive),-0.162,20.9 (active),5.56 (inactive),-0.257 (inactive),0.566 (inactive),1.15,0.221 (inactive),0.301 (inactive),0.339,-0.949,-0.976,-2.36,-3.53,-1.56,-1.34,0.354 (inactive),-0.241,-0.735,0.389 (inactive)
Cc1ccc(S(=O)(=O)N[C@H]2COC(=O)CC=C[C@H](C)[C@@H](NS(=O)(=O)c3ccc(C)cc3)COC(=O)CC=C[C@@H]2C)cc1,0.373 (inactive),-0.147,0.334 (inactive),0.283 (inactive),0.654 (inactive),0.441 (inactive),-1.01,0.152 (inactive),-1.92 (inactive),-1.01,-0.315,0.352,-0.521,0.248,-0.11,0.477,-0.0603 (inactive),0.822,0.507,0.694 (inactive)
CC[C@@H](c1ccccc1)n1c(=O)n2n(c1=O)[C@H]1[C@H](O)[C@@H]3O[C@@H]3C(=NOC[C@@H](O)COCc3ccco3)[C@H]1CC2,-0.389 (inactive),-0.89,1.34 (inactive),-0.339 (inactive),-0.18 (inactive),-0.381 (inactive),0.225,-0.892 (inactive),0.796 (inactive),1.36,-0.335,-0.193,-0.378,-0.0533,-0.736,-1.44,-0.368 (inactive),-0.465,0.432,0.0367 (inactive)
CC(C)CON=C1C[C@@H](O)[C@@H](O)[C@@H]2[C@@H]3C(=O)N(C4CCCCC4)C(=O)[C@@H]3CC[C@H]12,0.539 (inactive),-0.101,-0.172 (inactive),0.193 (inactive),0.168 (inactive),0.0575 (inactive),-0.545,-0.671 (inactive),-0.118 (inactive),-0.246,0.325,0.274,0.232,0.768,-0.909,-0.357,0.0297 (inactive),0.0139,-0.0788,-0.318 (inactive)

# Source: PubChem BioAssay
